From PubChem BioAssay
TDP1 cell noCPT = qHTS for Inhibitors of human tyrosyl-DNA phosphodiesterase 1 (TDP1): qHTS in cells in absence of CPT; DT40 Tdp1-/- hTDP1 cells, no CPT, ATP luminescence, 48 h; Potency, µM (highest dose often 46.2 µM), without a hit: at the highest dose activity change, negative = growth inhibition, usual class: inhibitors; actives 15% (n = 420,000); AID 686978, 2013; further: on the % scale 0 is the no-effect control and ±100 the full control effect; nearly all actives have a fitted effect of over 55% in size
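Cells were dispensed at 400 per well, compounds added by pin tool, plates incubated ≥48 hr at 37 °C, then CellTiter-Glo added for 30 min at room temperature before luminescence reading. Line: DT40 Tdp1-/- complemented with hTDP1; camptothecin omitted.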
TDP1 cell CPT = growth inhibition of DT40 Tdp1-/-;hTDP1 cells with camptothecin (screen for TDP1 inhibitors) | chicken DT40 Tdp1-/-;hTDP1 cells + 20 nM CPT, ATP luminescence, 48 h | Potency, µM (series often up to 46.2 µM), inactives show top-dose activity change, negative = growth inhibition, most hits filed as inhibitors | actives 12% (n = 420,000); further: on the % scale 0 is the no-effect control and ±100 the full control effect; nearly all actives have a fitted effect of over 55% in size
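Cell growth measured by CellTiter-Glo luminescence after a minimum 48 h, 37 C compound exposure with 20 nM CPT in Tdp1-knockout DT40 cells stably expressing hTDP1, seeded 400/well; qHTS titration format.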
TDP1 block = TDP1 (human) enzyme inhibition. recombinant TDP1, AlphaScreen DNA substrate cleavage. Potency, µM (series often up to 130 µM), without a hit: top-dose activity change, negative = inhibition, actives largely listed as inhibitors. actives 0.28% (n = 350,000). AID 485290; further: on the % scale 0 is the no-effect control and ±100 the full control effect; nearly all actives have a fitted effect of over 40% in size
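Here, a 5' biotin and 3' phosphotyrosine-FITC DNA oligonucleotide reports Tdp1 activity: intact substrate bridges AlphaScreen beads, while cleavage leaves a 3' phosphate and drops signal. All incubations at room temperature.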
ClpP mod = qHTS Assay for Activators of ClpP | ATP-dependent Clp protease proteolytic subunit (Bacillus subtilis (strain 168)), P80244 | Potency, µM (doses to about 57.5 µM), for inactives: at the top dose activity change, negative = active | actives 1.9% (n = 340,000) | AID 651965, 2013 | purified B. subtilis ClpP, FRET peptide cleavage, 20 min; active means well fitted falling curve with a large enough effect; inconclusive means small, poorly fitted or top-dose-only effect; inactive means no such curve, though single readings can be large or run the other way; further: the source files actives as falling curves though it sought activators and does not explain the sign; nearly all actives have a fitted effect of over 65% in size
Target sequence (P80244 whole entry, looked up): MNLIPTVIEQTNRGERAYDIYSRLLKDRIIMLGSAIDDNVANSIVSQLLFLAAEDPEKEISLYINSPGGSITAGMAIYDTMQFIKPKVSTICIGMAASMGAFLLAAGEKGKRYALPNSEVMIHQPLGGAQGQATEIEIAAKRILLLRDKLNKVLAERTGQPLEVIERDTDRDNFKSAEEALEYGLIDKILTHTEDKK
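FRET quenching reversal measured ClpP activation: 10 microg/mL B. subtilis ClpP at pH 8 with the FRET-FV decapeptide, read at 430 nm after 320 nm excitation. The 20-min minus 0-min signal was scaled between DMSO/no-enzyme wells and ADEP (5.8 microM final).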
* marks the source's active call; other numbers are inactive results; ? = inconclusive; · = no result given; ! = not confirmed by another sample; [ ] = remark or other dose. An excerpt weighted towards active compounds, which were near 17% of everything screened. Unless noted, the call rests on the fitted dose curve; in most records, active means well fitted curve in the direction sought with a large enough effect; inconclusive means small, poorly fitted or top-dose-only effect, or another doubt; inactive means no such curve, though single readings can be large; an effect the other way counts as inactive or inconclusive. Potency means the concentration at half of the fitted maximal effect.

SMILES	TDP1 cell noCPT	TDP1 cell CPT	TDP1 block	ClpP mod
COc1ccc(-c2nc3c(c4c2C[C@H](c2ccccc2)OC4)CN(C(=O)Cc2cccs2)CC3)c(C)c1	·	·	11.3%[12.3 µM]	·
c1nc(SSc2ncnc3nc[nH]c23)c2[nH]cnc2n1	7.31µM*	5.8µM*	·	1.6%
CCOC(=O)N1CCc2c(sc3c2c(=O)n(CCc2ccccc2)c(=O)n3CC(=O)Nc2ccc(C)cc2)C1	7.31µM*	9.2µM*	1.3%	1.9%
CCOC(=O)N/N=C1/C[C@@H](O)[C@@H](O)[C@@H]2[C@@H]3C(=O)N(C[C@@H]4CCCO4)C(=O)[C@H]3CC[C@H]12	·	·	5.8%[21 µM]	·
COC(=O)[C@H](C)NS(=O)(=O)C1CC1	-20.5%	-4.2%	·	0.2%
O=C(O)c1cccc(NC(=O)c2cn(-c3ccccc3)nc2-c2ccc(F)cc2)c1	-3.2%	-0.6%	·	-2.3%
O=c1c2ccccc2nc(SCc2ccc([N+](=O)[O-])cc2)n1CCCO	6.51µM*	10.3µM*	-2.8%	0.7%
CCc1ccccc1NC(=O)c1nnn(-c2ccc(F)cc2)c1C	?	-17.1%	-2.9%	-0.6%
Cc1ccc(C(=O)Nc2cccc(C(=O)NCc3ccccc3)c2)cc1	-24.3%	?	8.2%	5.5%
CC(=O)N1CCc2cc(S(=O)(=O)NCCC(=O)NCCc3ccc(Cl)cc3)ccc21	?	16.4µM*	2.2%	0.2%
COc1cc(C2c3cc4c(cc3OC(Nc3ccc(C(=O)O)cc3)C2C)OCO4)cc(OC)c1OC (stereo not given)	1.16µM*	1.3µM*	·	-1.6%
CCN1C(=O)C(=O)N(CC(=O)c2cc(C)n(C3CC3)c2C)C1=O	-20.0%	-6.7%	5.1%	1.0%
O=C(Cc1ccc(NC(=O)C2CCN(C(=O)CCc3ccccc3)CC2)cc1)Nc1ccc(C(=O)N2CCOCC2)cc1	16.4µM*	?	·	1.5%
CN(C)S(=O)(=O)c1ccc(NC(=O)c2ccc([N+](=O)[O-])cc2)cc1	?	-0.2%	·	1.1%
CCCCNC(=O)Cn1c(=O)oc2cc(S(=O)(=O)N3CC(C)CC(C)C3)ccc21 (stereo not given)	?	11.6µM*	0.0%	1.9%
CC(C)NCCCOc1ccc(Cl)cc1Br	?	18.4µM*	-7.6%	-0.9%
COc1ccccc1-c1cc2c(c3c1ccn3C)C1CCC2O1 (stereo not given)	?	-18.1%	·	5.2%
Cc1ccc(-n2nc(C(=O)N3CCN(c4cc(Cl)ccc4C)CC3)c(=O)n(C)c2=O)cc1	?	?	6.5%	-0.4%
COc1ccc(CCC(=O)NCCS(=O)(=O)N2CCN(c3ccccc3)CC2)cc1	?	?	-0.2%	-3.8%
CN(Cc1ccc(Cl)s1)C(=O)CCl	1.84µM*	3.26µM*	2.9%	-1.7%
CCCOc1ccc(C(=O)Nc2ccc(N3CCN(C(=O)c4ccco4)CC3)cc2)cc1	?	?	0.6%	-1.4%
NC1=NC(c2ccccc2C(F)(F)F)N(c2ccc(F)c(Cl)c2)C(N)=N1 (stereo not given)	4.11µM*	20.6µM*	·	-0.5%
CC(CN1CCCCC1)OC(=O)c1ccccc1F (stereo not given)	-13.4%	1.3%	·	0.0%
OC1(c2cccnc2)CCN(Cc2ccc3c(c2)CN(Cc2ccc(Cl)cc2)CCO3)CC1	-22.9%	-14.1%[9.04 µM]	·	·
CCC(=O)Nc1c(C)ccc2nsnc12	-11.1%	3.2%	5.1%	-0.8%
SMILES	TDP1 cell noCPT	TDP1 cell CPT	TDP1 block	ClpP mod
NC(=O)[C@H]1CC2(CC(c3cccc(NC(=O)CC(c4ccccc4)c4ccccc4)c3)=NO2)CN1C(=O)c1ccccc1C(=O)c1ccccc1 (stereo not given in full)	?	13µM*	3.5%	-2.6%
COC(=O)c1c(NC(=O)COc2ccc(OC)cc2)sc2c1CCC(C)C2 (stereo not given)	7.31µM*	?	4.0%[12.3 µM]	0.1%
CCOC(=O)c1ccccc1NC(=O)COC(=O)CC1CCCCC1	?	?	50.1µM*	-12.3%
CC1=CC(C)(C)N(C(=O)CSc2ncn[nH]2)c2ccc(C)cc21	-23.2%	-29.0%	0.0%	0.3%
[O-][n+]1c2ccccc2[n+]([O-])c2cc(O)ccc21	13µM*	9.2µM*	·	-1.0%
O=C(O)CSc1c(-c2ccccc2)c2cc(Cl)ccc2[nH]c1=O	-4.0%	-3.6%	-1.8%	-2.5%
COc1cc(CN(C(=O)COc2ccc(Br)cc2)c2ccccn2)cc(OC)c1OC	16.4µM*	16.4µM*	-6.8%	-1.7%
COc1ccccc1Cn1cc(C(=O)c2ccc(Cl)cc2)c(=O)c2cc3c(cc21)OCCO3	?	?	3.5%	-2.5%
CN(C)C(=O)c1ccc(COc2ccccc2Br)o1	?	?	0.0%	1.0%
Cc1ccc2nc(C(=O)N3CCc4c([nH]c5ccccc45)C3c3ccccn3)cn2c1 (stereo not given)	20.6µM*	?	5.6%	·
COc1ccccc1N1CCN(CC(O)c2c(C)[nH]c3ccccc23)CC1 (stereo not given)	16.4µM*	?	·	-6.6%
Cc1ccc(NC(=O)N2CCC(CN3CCC(C)CC3)CC2)cc1F	-1.5%	-12.1%	5.0%	0.9%
Clc1ncc(C#Cc2ccccc2)c2ncncc12	0.794µM*	1.41µM*	-0.3%	3.6%
CC(=O)c1ccc(NC(=O)C2CCCC2)cc1	2.0%	6.7%	·	-0.4%
O=C(Nc1ccc2oc(-c3ccccc3)nc2c1)c1cccnc1	-25.4%	-22.9%	2.0%	1.4%
Cc1ccccc1NC(=O)Nc1nc(C(N)Cc2ccccc2)cs1 (stereo not given)	23.1µM*	23.1µM*	·	-0.3%
CCN=c1scc(-c2ccco2)n1/N=C/c1ccc(OC)c(O)c1	?	-20.8%	11.2%	-3.4%
COc1ccc(C2Nc3ccc(Cl)cc3C(=O)N2Cc2ccccc2)cc1COc1ccc(NC(C)=O)cc1 (stereo not given)	·	·	-13.6%	·
CC(C)C(=O)N1CCN(c2ccc(NC(=O)c3ccc4c(c3)OCCO4)cc2Cl)CC1	23.1µM*	?	2.2%	0.3%
CC(C)CC1C(=O)N(Cc2cn(CCC3OCCO3)nn2)CCS(=O)(=O)N1Cc1ccc(-c2cccc(CO)c2)cc1 (stereo not given)	23.1µM*	?	·	-2.3%
CC(C)(C)Cc1c(-c2ccc(Cl)cc2)nc2ccc(Br)cn12	?	?	·	-0.6%
Cc1cc2ccccc2n1-c1ccc(C(=O)N2CCC(C(=O)NCc3ccccc3Cl)CC2)s1	-97.0%	16.4µM*	5.3%	-10.2%
O=C(c1cc(-c2ccc(O)cc2)on1)N1CCN(c2ccccc2)CC1	?	18.4µM*!	6.4%	-1.6%
CCCCNC(=O)c1sc2nc(C)cc(COC)c2c1-n1cccc1	25.9µM*	16.4µM*	-2.0%	6.1%
Oc1ccc(N=Nc2ccccc2)cc1	?	?	·	1.3%
COc1ccc(N2C(=O)N(Cc3cccc(F)c3)c3ccccc3S2(=O)=O)cc1	·	·	6.0%	·
